Bioassay records deposited in PubChem BioAssay by National Center for Advancing Translational Sciences (NCATS).
CRE-bla Fsk = Cell signaling CRE-BLA (Fsk stim); CHO CRE-bla reporter (cAMP response element driving beta-lactamase), forskolin EC10, beta-lactamase ratio; Potency, µM (titrated, usually from 38.2 µM), inactives show at the top dose activity change, negative = inhibition, actives largely listed as activators; 2.5% of 71,000 active; active = well fitted activation curve with a large enough effect in the signal ratio, with a control signal flat, not every such curve was filed as active; inconclusive = small, poorly fitted or top-dose-only effect, or effect the other way, or a change in a side signal; the % refers to the signal ratio; note: potency is the fitted concentration of half-maximal effect; % of control where 0% means no effect
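CRE-bla CHO reporter cells treated with compound titration plus EC10 NKH 477 (water-soluble forskolin), incubated 3 h at 37 °C; CCF4 loading 2 h at room temperature, 460/530 nm emission ratio read, AC50 values derived for positive or negative modulators.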
HSD17B inh = qHTS Assay for Inhibitors of HSD17B4, hydroxysteroid (17-beta) dehydrogenase 4; Potency, µM (doses to about 57.1 µM), inactives show top-dose activity change, negative = inhibition, most hits filed as inhibitors; AID 893, 2007; 3-hydroxyacyl-CoA dehydrogenase type-2 (Homo sapiens), Q99714; recombinant HSD17B10, NADH fluorescence kinetic; 7.6% of 75,000 active;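 note: the protocol describes HADH2 (HSD17B10) and not the HSD17B4 of the title; potency is the fitted concentration of half-maximal effect; % is set by controls: 0 for no effect and ±100 for the full control effect; nearly all actives have a fitted effect of over 70% in size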
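His-tagged E. coli-expressed HADH2 at 20 nM in 100 mM Tris-HCl pH 9.0 with 0.01 % Tween-20, preincubated 15 min with compound at room temperature. Reaction with 1 mM NAD+ and 90 uM beta-hydroxybutyryl coenzyme A; NADH fluorescence (360/450 nm) read kinetically over 4 min, last minus first point.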
A350 fluor = qHTS Assay for Spectroscopic Profiling in A350 Spectral Region. max dye-equivalent concentration, M. AID 590, 2007. Compound autofluorescence, 340/450 nm, Alexa 350 dye-equivalents; stronger effect = higher value. 11% of 59,000 active; in the data active = max dye-equivalent concentration above about 10 nM; inconclusive = mostly about 1.1 nM to 9.6 nM
4-MU autofl = qHTS Assay for Spectroscopic Profiling in 4-MU Spectral Region | compound autofluorescence, 340/450 nm, 4-MU equivalents; stronger effect = higher value | max dye-equivalent concentration, M | 11% of 59,000 active; in the data active = max dye-equivalent concentration above about 10 nM; inconclusive = mostly about 1.1 nM to 9.6 nM
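Compounds in 100 mM Tris, pH 8.0, incubated 15 min at room temperature, then fluorescence read at 340 nm excitation/450 nm emission. Signal converted to 4-MU dye-equivalent concentration using an on-plate six-point 4-MU standard curve.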
AID923 = qHTS Assay for Allosteric/Competitive Inhibitors of Caspase-1: Spectroscopic Profiling in AFC Spectral Region; compound fluorescence, AFC spectral region (405/520 nm); Potency, µM (doses to about 57.5 µM), inactives show at the top dose fluorescence increase, usual class: activators; 1.1% of 75,000 active; AID 923, 2007; note: potency is the fitted concentration of half-maximal effect; 0% is about no effect
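Titrations up to 57 uM read every 20 sec for 3 min (405/520 nm) with 50 nM caspase 1 and 5 uM Ac-WEHD-AFC, pH 7.5 HEPES buffer. Fluorescence-vs-time intercept gave baseline, scaled against on-plate AFC standard.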
HADH2 inh = qHTS Assay for Inhibitors of HADH2 (Hydroxyacyl-Coenzyme A Dehydrogenase, Type II). 3-hydroxyacyl-CoA dehydrogenase type-2 (Homo sapiens), Q99714. recombinant HADH2, NADH fluorescence, beta-hydroxybutyryl-CoA. Potency, µM (titrated, usually from 57.1 µM), for the others: at the highest dose activity change, negative = inhibition, actives largely listed as inhibitors. 3.4% of 73,000 active. AID 886, 2007; note: potency is the fitted concentration of half-maximal effect; % is set by controls: 0 for no effect and ±100 for the full control effect; nearly all actives have a fitted effect of over 60% in size
Target sequence (Q99714 whole entry, looked up, one chain of several): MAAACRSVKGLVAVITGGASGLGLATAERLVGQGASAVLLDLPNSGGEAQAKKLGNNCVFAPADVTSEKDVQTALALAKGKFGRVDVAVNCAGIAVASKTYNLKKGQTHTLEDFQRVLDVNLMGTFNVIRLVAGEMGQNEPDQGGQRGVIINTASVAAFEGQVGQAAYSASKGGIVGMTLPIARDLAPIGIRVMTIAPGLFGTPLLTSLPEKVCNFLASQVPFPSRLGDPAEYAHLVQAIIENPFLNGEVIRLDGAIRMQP
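Buffer 100 mM Tris-HCl pH 9.0/0.01% Tween-20; HADH2 20 nM; NAD+ 1 mM; beta-hydroxybutyryl-CoA 90 uM (all final). 15 min cpd preincubation, RT.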
An asterisk follows results filed as active; i = inactive; ? = inconclusive; . = no result shown; [ ] = another dose, or the depositor's remark. This is a sample that favours compounds with a hit; in the whole collection about 14% have one here. Unless noted, calls come from the whole dose curve; as a rule, active = well fitted curve in the direction sought with a large enough effect; inconclusive = small, poorly fitted or top-dose-only effect, or another doubt; inactive = no such curve, though single readings can be large; an effect the other way counts as inactive or inconclusive.

SMILES | CRE-bla Fsk | HSD17B inh | A350 fluor | 4-MU autofl | AID923 | HADH2 inh
COc1ccc(-c2nnc(SCC(=O)Nc3ncc(C)s3)n2-c2ccccc2)cc1OC | 5µM* | -8% | i | i | -1% | 3%
COCCOC(=O)c1c(C)n(C)c2ccc(OC(=O)C3CC3)cc12 | 18% | 4% | 1.8e-08M* | 1.2e-08M* | 0% | 4%
O=C(NCc1cccs1)c1cnn2cccnc12 | 4% | 32µM* | 3.8e-08M* | 3.3e-08M* | -2% | -24%
Cc1nc(NCc2ccccc2)c2nc(-c3ccccc3)n(CC(C)(C)CN(C)C)c2n1 | -18% | 32µM* | . | . | 0% | 10%
COc1cccc(-c2nnc3sc(C4CCCCC4)nn23)c1 | . | . | i | i | . | .
C[C@@]12CCC(=O)C=C1CC[C@H]1[C@H]3CC[C@](O)(C(=O)CO)[C@]3(C)CC(=O)[C@@H]12 | -5%[17.1 µM] | 10µM* | i | i | -2%[25.7 µM] | -1%[25.6 µM]
CCC(C)(C)n1nnnc1C(c1cc2cc(C)cc(C)c2[nH]c1=O)N1CCCC1 (centres undefined) | 6% | 20µM* | 1.1e-08M* | 1.2e-08M* | 12% | -5%
CCN(CC)CCCn1c(-c2ccccc2)nc2c(NCc3ccccc3)nc(C)nc21 | -9% | 20µM* | . | . | 3% | -10%
Cc1ccc(C2C(C#N)=C(N)Oc3n[nH]c(-c4cccs4)c32)s1 (centres undefined) | -11% | 20µM* | i | i | -2% | ?
O=C1C=CC2=C3c4cc(O)c(O)cc4CC3(O)COC2=C1O (centres undefined) | . | 2.5µM* | . | . | 7% | .
COC(=O)[C@@]1(Cc2ccc(OC)cc2)[C@H]2c3cc(C(=O)N(C)C)n(C)c3C[C@H]2CN1C(=O)c1ccccc1 | ? | -6% | . | . | -2% | -4%
COc1ccc(CNc2cc(-c3ccccc3CN(C)C)ncn2)c(OC)c1 | 0% | -4% | i | i | 0% | -11%
CCCc1nnc(SCc2ccc(C(=O)OC)o2)n1N | 4% | ? | 4.5e-08M* | 4.1e-08M* | -1% | -11%
CC(C)(c1cc(Br)c(O)c(Br)c1)c1cc(Br)c(O)c(Br)c1 | ? | 10µM* | . | . | 3% | 16µM*
CC[C@H](C(=O)c1cccs1)C(O)(C(F)(F)F)C(F)(F)F | -1%[7.6 µM] | 1%[11.4 µM] | i | i | 3%[11.5 µM] | -5%[11.4 µM]
COc1ccc(-c2nc3n(c(=O)c2C#N)CCCS3)cc1 | ? | 20µM* | ? | ? | 4% | ?
CCN1CCN(C(=O)c2nn(-c3ccc(OC)cc3)c(=O)c3c2c2ccccc2n3C)CC1 | ? | 5% | ? | ? | 0% | 53%
Clc1cccc(-c2nnc3sc(-c4ccc5c(c4)OCO5)nn23)c1 | 15% | -8% | 1.1e-08M* | ? | -1% | ?
CCC(C)[C@@H](NC(=O)OC(C)(C)C)c1nnc(S(=O)(=O)Cc2cccc(C)c2)o1 (some centres undefined) | ? | -5% | i | i | 1% | 2.5µM*
CCCCC=O | -6% | 1% | . | . | 3% | -5%
C[C@@H]1O[C@H]2C3=C(C(=O)[C@H]4O[C@@H]4[C@H]3O)[C@@H]1[C@@H]1[C@@H](C)OC=C3[C@H](O)[C@H]4O[C@@H]4/C(=N\OCc4ccccc4)[C@]312 | . | -1%[11.4 µM] | . | . | -2%[11.5 µM] | -9%[11.4 µM]
c1ccc2c(c1)[nH]c1c(N3CCC4(CC3)OCCO4)ncnc12 | . | . | 1.3e-08M* | 1.1e-08M* | . | .
CC(C)CCSc1nc2c(c(=O)[nH]c(=O)n2C)n1CCCc1ccccc1 | 3.2µM* | 0% | . | . | 1% | 8%
Cc1cccc(NS(=O)(=O)c2cc(C(=O)O)ccc2Cl)c1 | . | 7% | . | . | -1% | -6%
c1ccc([C@H](CCN2CCCC2)c2ccccn2)cc1 | -2%[7.6 µM] | 4%[11.4 µM] | i | i | 1%[11.5 µM] | 9%[11.4 µM]
SMILES | CRE-bla Fsk | HSD17B inh | A350 fluor | 4-MU autofl | AID923 | HADH2 inh
c1coc(-c2nnc(SCc3cn4ccccc4n3)o2)c1 | 10µM* | -6% | i | i | -1% | 4%
COc1nc(Cl)nc(Cl)c1Cl (tested in a mixture with another compound) | 0%[7.6 µM] | 5%[11.4 µM] | i | i | -1%[11.5 µM] | 12%[11.4 µM]
NCCC[C@@H](CC(=O)N[C@@H]1CCCC[C@H]1C(=O)N[C@H](CC(=O)N[C@@H](CCC(=O)O)CC(=O)O)Cc1c[nH]c2ccccc12)NC(=O)C[C@H](Cc1c[nH]c2ccccc12)NC(=O)[C@@H]1CCCC[C@H]1N | -21% | . | . | . | . | 5%
CCOC(=O)N1CCC(N(CCOC)C(=O)Nc2ccc(Cl)c(Cl)c2)CC1 | -21% | -3% | i | i | -2% | 1%
C=CCn1c(SCc2cccnc2)nnc1-c1ccncc1 | ? | 6% | i | i | 0% | -8%
O=C(NCCN1CCOCC1)c1ccc(-n2c(=O)c(=O)[nH]c3ccccc32)cc1 | . | 1% | . | . | 2% | -11%
Nc1ccc(C(=O)C[C@H](N)C(=O)O)cc1O | -6%[7.6 µM] | 1%[11.4 µM] | i | i | 4%[11.5 µM] | 3%[11.4 µM]
Cn1c(=O)c2c(nc(CN3CCN(C(=O)c4ccco4)CC3)n2Cc2ccc(F)cc2)n(C)c1=O | 0% | -18% | 6.3e-08M* | 5.6e-08M* | 0% | -9%
CCCn1c(-c2ccc(F)cc2)nc2c(N3CCN(Cc4nc(OC)cc(OC)n4)CC3)nc(C)nc21 | 8% | ? | . | . | 1% | -3%
N#Cc1ccc(CN2CCC3(CC2)CCN(C(=O)c2cccc(F)c2)CC3)cc1 | 3% | 10% | i | i | 1% | 11%
CCc1c(C)c2ccc(OCC(=O)OC(C)C)c(C)c2oc1=O | 23% | 32µM* | ? | i | -2% | 25µM*
CC(C)Cn1cnc2c(SCc3ccc(Cl)cc3Cl)nc(N)nc21 | ? | -5%[11.4 µM] | i | i | 1%[11.5 µM] | 11%[11.4 µM]
CCn1c(SCC(=O)OC)nc2sc3c(c2c1=O)CCC3 | 13µM* | ? | . | . | 0% | ?
CCCS(=O)(=O)N1CCN(c2ccccn2)CC1 | 1% | 32µM* | i | i | 0% | 1%
N#CC1=C2SCC(O)(c3ccccc3)N2C(=O)CC1c1ccccc1 (centres undefined) | . | . | i | i | . | .
O=C(O)c1ccccc1NS(=O)(=O)c1cccc2ccccc12 | . | 0% | . | . | 0% | -6%
CCOc1ccc2cc(C#N)c(SCC(=O)N3CCOCC3)nc2c1 | 7% | 25µM* | 1.4e-07M* | 1.6e-07M* | 3% | ?
Cc1cc(C)c(S(=O)(=O)Nc2ccc(C(=O)O)c(O)c2)cc1C | . | -13% | . | . | -1% | ?
